Reference: PubChem BioAssay (NCATS)
Several values for one entry are separate records, joined by “and”; a condition that tells them apart may be missing. Equal entries are not always repeated. Inconclusive results are not listed. Activity calls are given as the source filed them. Unless noted, calls come from the whole dose curve; as a rule, active = well fitted curve in the direction sought with a large enough effect; inconclusive = small, poorly fitted or top-dose-only effect, or another doubt; inactive = no such curve, though single readings can be large; an effect the other way counts as inactive or inconclusive.

What was measured:
[1] = Cell Viability - HepG2 (AID 433; calls by dose curve;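 note: potency is the fitted concentration of half-maximal effect; potency for ATP loss meaning cytotoxicity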); settings: qHTS
Procedure, shortened: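 Cytotoxicity is scored as loss of intracellular ATP in HepG2 cells exposed to compounds for 40 h. Concentration-response curves, normalized to DMSO and 100 uM tamoxifen, give AC50 values.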

[2] = Cell Viability - MRC5 (AID 434; calls by dose curve;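 note: potency is the fitted concentration of half-maximal effect; potency reflects cytotoxicity seen as loss of intracellular ATP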); settings: MRC5 lung fibroblast viability, qHTS
Procedure, shortened: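 MRC5 normal human lung fibroblasts, 1500 cells/well, exposed to compound for 40 hr at 37 C. Cellular ATP was read by CellTiter-Glo luminescence; data normalized to DMSO and 100 uM tamoxifen, with AC50 from Hill fits.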

[3] = molecular target: Mitogen-activated protein kinase 10 (Mus musculus) (UniProt Q61831); experiment: JNK3 AlphaScreen Assay (AID 530; active = well fitted curve in either direction with a large enough effect, not every such curve was filed as active;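 note: kinase came from lysate of stimulated human HepG2 cells; signal reports phosphorylation of biotinylated GST-cJun 1-79 at Ser73 with 10 µM ATP; % is set by controls: 0 for no effect and ±100 for the full control effect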); settings: JNK3 lysate, c-Jun phosphorylation; series mostly up to 57.1 µM
Procedure, shortened: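 qHTS format: compounds tested as titrations against IL-1beta/TNF-alpha-activated HepG2 lysate JNK3 with biotin-GST-cJun substrate and 10 uM ATP at room temperature. Loss of anti-phospho-cJun AlphaScreen signal indicates inhibition.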

[4] = Cell Viability - HUV-EC-C (AID 542); settings: HUV-EC-C endothelial cell viability, qHTS; series mostly up to 92.2 µM; note: % is set by controls: 0 for no effect and ±100 for the full control effect; nearly all actives have a fitted effect of over 35% in size
Procedure, shortened: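 HUV-EC-C normal human vascular endothelial cells, 1000 cells/well, pre-incubated 5 hr at 37 °C, then exposed to compounds for 40 hr at 37 °C in complete medium. Viability measured as intracellular ATP by CellTiter-Glo luminescence; AC50 from Hill fits.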

[5] = Cell Viability - SH-SY5Y (AID 544); settings: SH-SY5Y neuroblastoma cell viability; viability change, negative = cytotoxic: at 92.2 µM (top of the series); note: nearly all actives have a fitted effect of over 55% in size
Procedure, shortened: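 Human neuroblastoma SH-SY5Y cells (1500/well) in complete medium were exposed to compounds for 40 hr at 37 °C; intracellular ATP was then quantified by CellTiter-Glo luminescence after 20 min at room temperature. AC50 came from Hill-equation concentration-response fits.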

[6] = Cell Viability - Renal Proximal Tubule (AID 545); settings: renal proximal tubule cells viability; at 91.7 µM (top of the series), primary cells of rat origin unless noted; note: nearly all actives have a fitted effect of over 40% in size
Procedure, shortened: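 Cytotoxicity is scored as a concentration-dependent drop in cellular ATP in primary rat renal proximal tubule cells exposed for 40 hr. AC50 derives from Hill modelling.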

[7] = Cell Viability - Mesenchymal (AID 546); settings: mesenchymal cells viability, qHTS; series mostly up to 91.7 µM;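 note: cells exposed to compound for 40 hours before reading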
Procedure, shortened: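 Human kidney mesenchymal cells from normal renal glomeruli, 1000 cells/well, rested 5 hr at 37 °C, then treated 40 hr at 37 °C in complete medium. Cellular ATP read by CellTiter-Glo luminescence; AC50 from Hill-equation fits.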

[8] = Cellular Toxicity (caspase-3) HUV-EC-C (AID 656); settings: HUV-EC-C cells, caspase-3 activation (apoptosis), vehicle = 0, 100 µM tamoxifen = 100%; series mostly up to 92.2 µM
Procedure, shortened: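 Read-out: luminescence proportional to caspase 3/7 activity, measured 20 min after adding Caspase-Glo 3/7 reagent. Cells (HUV-EC-C) had received compound for 16 hr at 37°C. Increases relative to DMSO and 100 uM tamoxifen gave concentration-response AC50 values.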

[9] = Cellular Toxicity (caspase-3) SHSY5Y (AID 657); settings: SH-SY5Y caspase-3 activation, DMSO zero, 10 µM staurosporine = 100%; series mostly up to 91.7 µM
Procedure, shortened: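 Cells plated and incubated 5 h at 37 °C, dosed over a concentration range, incubated 16 h, then given Caspase-Glo 3/7 reagent for 1 h at room temperature before luminescence reading. Staurosporine (10 uM) defined full stimulation.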

[10] = Cellular Toxicity (caspase-3) MRC-5 (AID 659); settings: MRC-5 cells, luminescence, normalized: DMSO 0%, 10 µM staurosporine 100%; series mostly up to 91.7 µM
Procedure, shortened: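 MRC-5 human normal lung fibroblasts, 1500 cells/well, treated 16 h at 37 °C in complete medium. Caspase 3/7 measured by Caspase-Glo luminescence after 1 h at room temperature. Normalized to DMSO and 10 uM staurosporine; AC50 from Hill fit.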

[11] = Cellular Toxicity (caspase-3) Mesangial (AID 660); settings: mesangial cells, normalized: DMSO 0%, 100 µM tamoxifen 100%; series mostly up to 91.7 µM;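 note: cells exposed to compound for 16 h before the caspase read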
Procedure, shortened: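 Human renal glomerular mesangial cells (1000/well) were treated with compounds for 16 h at 37 °C in complete medium, then caspase 3/7 activity was read by Caspase-Glo luminescence. Data were normalized to DMSO and 100 uM tamoxifen; AC50 from Hill fits.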

[12] = Cell Viability - LYMP1-002 - Assay at 16 hr (AID 948); settings: LYMP1-002 lymphoblastoid cell viability; series mostly up to 92.2 µM;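 note: 0% = DMSO alone and full effect = 92 µM tetraoctylammonium bromide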
Procedure, shortened: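 Acute cytotoxicity is scored as a concentration-dependent fall in intracellular ATP in a human lymphoblastoid line (LYMP1-002) after 16 hr compound exposure at 37 C, measured by luciferase luminescence.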

[13] = MultiTox-Fluor Cytotoxicity Assay - LYMP1-003 - Dead Cells (AID 961); settings: LYMP1-003 lymphoblastoid cells, dead-cell protease fluorescence; series mostly up to 92.2 µM;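 note: 0% = DMSO and 100% = tetraoctylammonium bromide; nearly all actives have a fitted effect of over 70% in size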
Procedure, shortened: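 LYMP1-003 human lymphoblastoid cells (2500/well) exposed to compound 16 h at 37 C in complete medium; dead-cell protease read with bis-AAF-R110 fluorescence (Ex/Em 485/520) after 60 min at room temperature. Normalized to DMSO and 15 uM tetraoctylammonium bromide; AC50 from Hill fit.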

[14] = Cell Viability - LYMP1-003 - Assay at 24 hr (AID 963); settings: LYMP1-003 lymphoblastoid cell viability; series mostly up to 92.2 µM;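 note: plate controls were DMSO only for no effect and tetraoctylammonium bromide positive control for full effect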
Procedure, shortened: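 Human lymphoblastoid LYMP1-003 cells (2500/well) were rested 5 hr at 37 C, then exposed to compounds in complete medium for 24 hr at 37 C. Cellular ATP was quantified by CellTiter-Glo luminescence, and AC50 values came from Hill fits of concentration-response data.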

[15] = Cell Viability - LYMP2-015 (AID 971); settings: LYMP2-015 lymphoblastoid cell viability; series mostly up to 92.2 µM;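 note: 0% = DMSO only and full effect = 92 µM tetraoctylammonium bromide; nearly all actives have a fitted effect of over 55% in size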
Procedure, shortened: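 Human lymphoblastoid cells (2500/well) in complete medium were preincubated 5 hr at 37 C, then compound-treated 24 hr at 37 C. Intracellular ATP was read by CellTiter-Glo luminescence after 30 min at room temperature; AC50 came from Hill-equation concentration-response fits.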

[16] = Cell Viability - LYMP2-025 (AID 976); settings: LYMP2-025 lymphoblastoid cell viability; series mostly up to 92.2 µM;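 note: plate controls were DMSO only for no effect and tetraoctylammonium bromide control for full effect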
Procedure, shortened: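 Human lymphoblastoid LYMP2-025 cells (2500/well) were pre-incubated 5 hr at 37 C, then treated with compounds for 24 hr at 37 C in complete medium. Viability was read as intracellular ATP by CellTiter-Glo luminescence; AC50 from Hill fits.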

[17] = qHTS Assay for Identification of Small Molecule Inducers of Hypoxia Response (AID 2120; active = well fitted curve in the direction sought with a large enough effect in the signal ratio, with a control signal flat, not every such curve was filed as active; the % refers to the signal ratio; note: 0% is about no effect); settings: hypoxia response reporter cells, beta-lactamase ratio readout; series mostly up to 104 µM
Procedure, shortened: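 HRE-beta-lactamase reporter in CellSensor HRE-bla ME-180 cells, 2500 cells/well in Opti-MEM with 0.5% dialyzed FBS; compounds tested as titration series, 17 h at 37 degrees C. CCF4 substrate 2.5 h at room temperature; AC50 from 460/530 nm ratio.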

[18] = qHTS assay for small molecule agonists of the antioxidant response element (ARE) signaling pathway measured by Nrf2-dependant transcriptional activity - cell viability counter screen (AID 720653; active = well fitted curve in the direction sought with a large enough effect in the repeat runs; an effect the other way counts as inactive or inconclusive; note: % is set by controls: 0 for no effect and ±100 for the full control effect); settings: ARE-bla HepG2 viability, CellTiter-Glo ATP luminescence, 16 h; stronger effect = lower value
Procedure, shortened: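 ARE-bla HepG2 cells treated with compounds for 16 h at 37C; this counter screen measures viability as intracellular ATP by CellTiter-Glo luminescence after 30 min at room temperature.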

[19] = qHTS assay for cell viability of HEK293 cells (AID 743288); settings: ATP luminescence (CellTiter-Glo), 18 h; max response: stronger effect = lower value; note: % is set by controls: 0 for no effect and ±100 for the full control effect; nearly all actives have a fitted effect of over 50% in size
Procedure, shortened: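 The Tox21 protocol used parental HEK293 cells treated for 18 h at 37 C with compounds delivered by pintool; ATP-coupled luminescence after 30 min at room temperature gave viability.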

[20] = qHTS assay for cell viability of the p53RE-bla HCT-116 cell line (AID 743292); settings: p53RE-bla HCT-116 viability, ATP luminescence, 16 h; series mostly up to 95 µM; note: % is set by controls: 0 for no effect and ±100 for the full control effect; nearly all actives have a fitted effect of over 55% in size
Procedure, shortened: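 In this qHTS counter-screen, metabolically competent p53RE-bla HCT-116 cells were counted via their ATP content. Compounds were applied for 16 h at 37 C and luciferase-coupled luminescence was measured.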

CCOP(=S)(OCC)Oc1ccc([N+](=O)[O-])cc1
inactive: Potency [1] > 92 µM | Potency [2] > 92 µM | outcome [3] | Potency [4] | Potency [5] | activity change, negative = cytotoxicity [6] -6.62% and -2.54% | outcome [7] | outcome [8] | outcome [9] | outcome [10] | outcome [11] | Potency [12] | Potency [13] | Potency [14] | Potency [15] | Potency [16] | outcome [17] | max response [18] -2.59% and 6.4% and 13.8% | max response [19] 0.0323% and -20.7% and -1.59% | Potency [20]

Nc1c(Cl)c(Cl)nc(C(=O)O)c1Cl
inactive: Potency [1] > 92 µM | Potency [2] > 92 µM | outcome [3] | Potency [4] | Potency [5] | activity change, negative = cytotoxicity [6] -10.2% | outcome [7] | outcome [8] | outcome [9] | outcome [10] | outcome [11] | Potency [12] | Potency [13] | Potency [14] | Potency [15] | Potency [16] | outcome [17] | max response [18] 5.28% and -6.28% and -12.8% | max response [19] -0.605% and -10.4% and -8.99% | Potency [20]

O=NN(CCO)CCO
inactive: Potency [1] > 92 µM | Potency [2] > 92 µM | outcome [3] | Potency [4] | Potency [5] | activity change, negative = cytotoxicity [6] -10.4% | outcome [7] | outcome [8] | outcome [9] | outcome [10] | outcome [11] | Potency [12] | Potency [13] | Potency [14] | Potency [15] | Potency [16] | outcome [17] | max response [18] -8% | max response [19] -4.1% | Potency [20]

C[C@]12CC[C@H]3[C@@H](CCC4=CC(=O)CC[C@@]43C)[C@@H]1CC[C@@H]2O
inactive: Potency [1] > 92 µM | Potency [2] > 92 µM | Potency [4] | Potency [5] | activity change, negative = cytotoxicity [6] -15.1% [at 91.7 µM] | outcome [7] | outcome [8] | outcome [9] | outcome [10] | outcome [11] | Potency [12] | Potency [13] | Potency [14] | Potency [15] | Potency [16] | outcome [17] | max response [18] -2.92% | max response [19] -9.57% | Potency [20]

Clc1ccc2ccccc2c1
inactive: Potency [1] > 92 µM | Potency [2] > 92 µM | outcome [3] | Potency [4] | Potency [5] | activity change, negative = cytotoxicity [6] -5.07% | outcome [7] | outcome [8] | outcome [9] | outcome [10] | outcome [11] | Potency [12] | Potency [13] | Potency [14] | Potency [15] | Potency [16] | outcome [17] | max response [18] 4.36% | max response [19] 3.91% | Potency [20]

Nc1ccc(Br)cc1
inactive: Potency [1] > 92 µM | Potency [2] > 92 µM | outcome [3] | Potency [4] | Potency [5] | activity change, negative = cytotoxicity [6] -3.48% | outcome [7] | outcome [8] | outcome [9] | outcome [10] | outcome [11] | Potency [12] | Potency [13] | Potency [14] | Potency [15] | Potency [16] | outcome [17] | max response [18] -4.77% | max response [19] -7.62% | Potency [20]
